WT yeast gro inh: growth inhibition of WT yeast, mitochondrial fusion screen | AID 1362 | mitochondrial fusion phenotypic screen, WT strain | 190,000 tested, 2.1% active | inhibition, % at 10 µM; in the data active = inhibition above about 58%; tested in S. cerevisiae
Autophagy HCS: modulators of autophagy; MEF GFP-LC3 puncta imaging; test concentration mostly 10 µM; calls only at 10 µM (by protocol); 190,000 tested, 0.98% active;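 active = percentage of spot-positive cells more than 3 SD above its plate mean, without a fluorescence outlier flag or 80% toxicity; inconclusive = no clear call, values can overlap the other calls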;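 note: spot-positive cell cutoff set from DMSO-treated cells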
Ins promoter up: MIN6 insulin promoter up-regulation | MIN6 insulin promoter-GFP reporter, high-content imaging; hits give high values | AID 1625 | z-score at 5 µM | 190,000 tested, 0.3% active;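 active = z-score above 3 at 5 µM with at least 500 cells counted in the well; inconclusive = wells under 500 cells, flagged as cytotoxic or low count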
INS promoter inh: TRM-6 insulin promoter activity inhibition; inhibition, % at 2 µM; TRM-6 cells (human fetal islet line), insulin promoter-eGFP reporter, imaging; reporter expression induced with tamoxifen; 130,000 tested, 0.9% active;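 active = inhibition above the mean plus 3 SD, with well images judged a real hit on visual review, cut at about 60% in these data, passing the limit was not always enough; inconclusive = inhibition over the cutoff but images rejected on review; inactive = inhibition not above the cutoff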
L major viab: reduces viability of Leishmania major promastigotes. AID 1063. resazurin fluorescence viability. inhibition, % at 10 µM. 200,000 tested, 9% active; in the data active = inhibition above about 50%;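 note: promastigotes grown with compound for 44 hours at 28 °C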
Starred values were filed as active, the others as inactive; i = inactive; ? = inconclusive; . = no result given; + = active, no number. Most compounds without a hit are left out; they make up all but 11% or so of the library.

SMILES	WT yeast gro inh	Autophagy HCS	Ins promoter up	INS promoter inh	L major viab
CCn1cc(C(=O)NCCN(C)CCc2ccccc2)c(=O)c2cc(S(=O)(=O)N(C)C)ccc21	20.0	i	3.87*	-10.7	14.7
CCCc1cc(=O)[nH]c(SCC(=O)c2cc(C)n(C(C)COC)c2C)n1 (stereo not drawn)	-7.8	i	.	33.3	-10.1
Cc1ccccc1NC(=S)N(CCc1c(C)[nH]c2ccc(F)cc12)Cc1cccnc1	-11.7	i	0.3	0.0	100.2*
CCn1c(N2CCN(C(=S)NCCc3ccccc3)CC2)nc2ccccc21	-4.9	i	-1.24	.	13.2
C=CCc1cc(OC)ccc1OCCOCCC(C(=O)OCC)C(=O)OCC	-0.3	i	0.52	-15.4	53.6*
O=C(NC(=S)Nc1ccc(N2CCOCC2)c(Cl)c1)c1cccs1	30.9	i	0.01	.	-5.5
O=S(=O)(/C(=C/c1ccc(C(F)(F)F)cc1)c1nc2ccccc2[nH]1)c1ccccc1	3.4	i	?	50.0	100.4*
O=C(O)c1cc(-c2ccco2)nc2ccc(Br)cc12	-13.2	i	0.23	76.9*	-0.9
CCCCOC(=O)CSc1n[nH]c(=O)[nH]c1=O	-0.2	i	.	78.6*	-2.8
CC(=O)N(C)c1ccc(NS(=O)(=O)c2cc(Cl)ccc2Cl)cc1	-9.4	i	.	13.3	1.2
CCN1CCCC1CNC(=O)CSCc1nc(-c2ccccc2C)oc1C (stereo not drawn)	-2.1	i	.	21.4	98.9*
CC(=O)C1=C(C)NC(=S)NC1c1cc([N+](=O)[O-])ccc1O (stereo not drawn)	.	.	0.39	.	.
Cc1[nH]c2ccccc2c1C(=O)CSc1ccccc1	-1.9	i	0.15	22.2	4.8
CC1CCCC(C)N1CC(O)COCC1COc2ccccc2O1 (stereo not drawn)	-14.7	i	-1.05	.	52.2*
CCN(Cc1ccccc1)C(=O)c1ccc(Cl)cc1[N+](=O)[O-]	2.8	i	-1.04	.	-2.5
c1ccc(C2CC(c3ccccc3)n3c(nc4ccccc43)N2)cc1 (stereo not drawn)	7.0	i	0.72	-11.1	12.7
Cc1cccc2sc(NC(=O)C3CCN(S(=O)(=O)c4cc([N+](=O)[O-])ccc4Cl)CC3)nc12	-4.8	i	-0.84	-66.7	90.3*
CC(C)OC(=O)N(C)c1ccc(C(O)(C(F)(F)F)C(F)(F)F)cc1	15.1	i	.	3.9	99.9*
Clc1ccc(-c2csc(=Nc3cccnc3)n2CCCn2ccnc2)cc1Cl	38.1	+	0.28	46.7	98.6*
COc1ccc(NCC(=O)Nc2ccccc2C#N)cc1Cl	-0.8	i	0.53	20.0	86.5*
COc1ccc(N(C(=O)/C=C/c2ccc(OC)c(OC)c2)C2=CC3CCC(C2)N3C)cc1 (stereo not drawn)	-7.9	i	-0.14	14.3	100.0*
COCCN1CSC(=S)N(Cc2ccco2)C1	6.1	i	-0.51	30.0	85.4*
c1ccc(Nc2ccccc2Nc2ccccn2)nc1	18.3	i	-0.53	0.0	25.9
CC(C)C(=O)N=C1SC2CS(=O)(=O)CC2N1Cc1ccccc1 (stereo not drawn)	-14.1	i	0.31	-13.9	52.1*
Cc1cccc(C(=O)N2CCN(Cc3ccc4c(c3)OCO4)CC2)c1	11.2	i	-0.91	.	40.2
SMILES	WT yeast gro inh	Autophagy HCS	Ins promoter up	INS promoter inh	L major viab
CCOC(=O)N1C(=O)C2(CCCCC2)N(c2ccccc2Cl)C1=S	77.1*	i	0.05	-11.1	16.1
O=C(CSc1ccccn1)Nc1nc2ccccc2s1	-3.0	i	0.4	-6.9	46.0
Cc1ccc(NC(=O)CSc2nnc(-c3ccco3)c(-c3ccco3)n2)cc1	0.8	i	-0.36	0.0	95.9*
Cc1cc(C)n(-c2nc3ccccc3c(=O)n2OCC(=O)Nc2c(C)cccc2C)n1	-0.9	i	-0.68	.	-6.8
Clc1ccc(C(c2nnnn2C2CCCCC2)N(Cc2cccnc2)Cc2ccco2)cc1 (stereo not drawn)	70.2*	i	-0.68	33.3	99.9*
Cc1ccccc1NC(=O)c1cccc(OCc2c(C)noc2C)c1	-33.4	i	-0.07	-8.1	59.0*
Cc1ccccc1NC(=O)C(Cl)=C(Cl)Cl	-6.9	i	-1.95	.	24.9
CCOc1cccc(-c2cc(C(=O)N3N=C(C)CC3(O)C(F)F)c3ccccc3n2)c1 (stereo not drawn)	43.5	i	-0.43	-5.6	36.5
Cc1ccc(C)c(N(C(=O)Cc2cccs2)C(C(=O)NC2CCCC2)c2ccc(C)o2)c1 (stereo not drawn)	5.3	i	0.01	11.5	-2.4
O=c1c(-c2ccc(O)cc2)coc2cc(OC3OC(CO)C(O)C(O)C3O)ccc12 (stereo not drawn)	-0.7	i	-0.49	35.0	-5.2
CCCCS/C(=C(/C#N)C(N)=O)c1cc2c([nH]1)CCCC2	-21.5	i	0.95	-23.1	50.7*
COc1ccc(CN=C2NN=C(c3ccc(Cl)cc3)CS2)cc1	24.2	i	-0.52	-133.3	13.0
COc1ccc(C2=NOC(Cn3c(Cc4ccc(Cl)cc4)nc4c3c(=O)n(C)c(=O)n4C)C2)cc1 (stereo not drawn)	37.1	i	-2.43	.	63.9*
O=Nc1c(O)n(Cc2cccc(Cl)c2)c2ccccc12	67.4*	i	0.07	-130.8	-2.9
O=C(COc1ccc(Cl)c(Cl)c1)NN1C(=O)C2C(C1=O)C1C=CC2C12CC2 (stereo not drawn)	4.5	i	1.26	-5.9	1.7
COc1ccc(NC(=S)N(Cc2ccccn2)Cc2ccccc2Cl)cc1	74.8*	i	-0.05	-40.0	37.2
CN(C)C(=O)c1nc2ccc(Cl)cn2c1CN1CCCC(OCc2cccnc2)C1 (stereo not drawn)	8.5	i	.	-35.0	-2.4
Cc1nc([N+](=O)[O-])c(N2CCN(Cc3ccccc3)CC2)n1Cc1ccccc1	2.4	i	-3.12	13.3	27.5
CC(OC(=O)c1ccc2c(c1)C(=O)N(Cc1ccncc1)C2=O)C(=O)Nc1cccc(Cl)c1Cl (stereo not drawn)	-33.5	i	0.15	.	-6.6
Cc1ccc(-c2ccc(/C=N/n3cnnc3)o2)cc1Cl	27.3	i	-0.2	33.3	71.0*
O=C(NCC1OCCc2ccccc21)c1ccc(NC(=O)c2cccc(Br)c2)cc1 (stereo not drawn)	-2.0	i	-0.68	44.1	-0.6
COc1ccc(CCNC(=O)C2CCC(=O)N2CCc2ccccc2)cc1OC (stereo not drawn)	0.6	i	-0.21	3.7	-1.1
Fc1ccc(COc2ccc(Br)cc2CNCc2ccncc2)cc1	13.3	i	-1.07	.	97.4*
Cc1ccccc1NC(=O)c1ccc(-n2cncn2)nc1	-1.2	i	0.32	-83.3	-4.1
Cc1cc2cc(CNC(=S)NC3CCCCC3)ccc2n1C	14.3	i	0.03	45.5	-6.4
SMILES	WT yeast gro inh	Autophagy HCS	Ins promoter up	INS promoter inh	L major viab
Cn1cccc1/C=C1\CC(C(C)(C)C)C/C(=C\c2cccn2C)C1=O (stereo not drawn)	5.8	+	.	-13.9	87.2*
CC1(C)Cc2ccccc2C(/C(C#N)=N/O)=N1	0.7	i	-0.63	14.3	-0.3
COc1cc2c(cc1OC)C(c1ccccc1)N(C(=O)CCl)CC2 (stereo not drawn)	-5.9	i	0.17	9.7	98.9*
O=C(c1ccc2c(c1)OCCO2)C1CCN(C(=O)c2ccc(F)cc2)CC1	-6.0	i	.	-154.2	21.4
COc1cc(C(=O)NCC(c2cccnc2)N2CCN(c3ccccc3)CC2)cc(OC)c1OC (stereo not drawn)	11.7	i	-0.35	.	67.1*
O=C1CC(c2ccccc2F)C2=C(COC2=O)N1 (stereo not drawn)	6.8	i	0.34	50.0	-6.6

High-throughput results as filed in PubChem.
